Here are results for eight compounds from PubChem BioAssay (NCI).

Test systems include DU-145 prostate; K-562 leukemia; MALME-3M melanoma; MDA-MB-231 breast; RXF 393 renal; SF-268 CNS; SF-295 CNS; SF-539 CNS; UACC-257 melanoma; M14 melanoma; HCT-15 colon; HT29 colon; SNB-75 CNS; SNB-19 CNS; U251 CNS; PC-3 prostate; SK-MEL-5 melanoma; UACC-62 melanoma; LOX IMVI melanoma; SK-MEL-28 melanoma.
Assay in all cases: NCI-60 one-dose screen, 48 h (100 = growth as untreated, 0 = no growth, -100 = all killed)
Common to all, as to settings: 10 µM unless noted

SMILES strings stand for the structures. The panel holds about 83,000 compounds, 20% with a hit somewhere; the sample as a whole holds those more often.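 Step 1: grow cells in 96-well plates. Step 2: add test compound at a single concentration. Step 3: incubate 48 h. Step 4: record percent growth.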 Values without a mark were called inactive. Active and inactive are the calls of the source. Rule for the calls: active = growth percent below 10; inactive = the rest.

Turning to `Nc1nc(N)c2c(n1)NC(c1cccc(Nc3ccnc4cc(C(F)(F)F)ccc34)c1)CC(c1ccc(Br)cc1)=N2` (stereo not given), the growth with DU-145 prostate was 71.2%; in the assay on K-562 leukemia, 10.5%; with MALME-3M melanoma it was 53.6%; with MDA-MB-231 breast, 57.3%; in the assay with RXF 393 renal it was 40.7%; in the assay with SF-268 CNS it was 61.4%. Also, the growth was 52% with SF-295 CNS; 83.9% with SF-539 CNS; 71.5% with UACC-257 melanoma; 42.9% in the assay with M14 melanoma; 19.5% in the assay on HCT-15 colon; 10.9% in the assay on HT29 colon. Besides, the growth in the assay with SNB-75 CNS was 57.2%; with SNB-19 CNS it was 66.4%; in the assay with U251 CNS it was 44.7%; in the assay with PC-3 prostate, 36.6%; in the assay with SK-MEL-5 melanoma it was 48.1%; in the assay with UACC-62 melanoma it was 77.9%. For the same compound, the results for the growth with LOX IMVI melanoma and in the assay on SK-MEL-28 melanoma were 24.6% and 73.6%, respectively.
Regarding `CC/C(Cc1ccccc1)=C(\c1ccc(OCCCN(C)C)cc1)c1ccc(OC(=O)NCc2ccccc2)cc1`, the growth was 73.9% in the assay on DU-145 prostate; -31.7% (active) in the assay on K-562 leukemia; 41.8% in the assay on MALME-3M melanoma; 65.2% in the assay on MDA-MB-231 breast; 80% with RXF 393 renal; 72.4% in the assay on SF-268 CNS. The growth in the assay on SF-295 CNS was 110%; in the assay with SF-539 CNS, 93%; with UACC-257 melanoma it was 83.4%; in the assay with M14 melanoma it was 18.8%; in the assay with HCT-15 colon, 4.38% (active); in the assay with HT29 colon it was 7.12% (active). Also, the growth with SNB-75 CNS is 69.4%; in the assay on SNB-19 CNS, 76.3%; in the assay on U251 CNS, 35.7%; in the assay with PC-3 prostate, 64.5%; with SK-MEL-5 melanoma, 74.4%; in the assay on UACC-62 melanoma, 85%. The growth in the assay with LOX IMVI melanoma is 15.5%; in the assay with SK-MEL-28 melanoma, 90%.
Consider `CCN(CC)CCN1C(=O)c2cccc3c(/C=C/CN4C(=O)c5cccc6cccc(c56)C4=O)ccc(c23)C1=O`, for which the growth in the assay with DU-145 prostate is 106%; with K-562 leukemia, 19.7%; with MALME-3M melanoma, 91.9%; with MDA-MB-231 breast, 95.5%; in the assay on RXF 393 renal, 74.2%; in the assay with SF-268 CNS it was 93.5%. Further, the growth was 108% in the assay on SF-295 CNS; 92.5% with SF-539 CNS; 109% in the assay on UACC-257 melanoma; 105% in the assay on M14 melanoma; 95.8% in the assay on HCT-15 colon; 103% in the assay on HT29 colon. The growth in the assay on SNB-75 CNS was 91.2%; with SNB-19 CNS, 96%; in the assay with U251 CNS it was 105%; in the assay on PC-3 prostate, 86.6%; with SK-MEL-5 melanoma, 94.3%; in the assay with UACC-62 melanoma, 99.8%. For the same compound, the growth was 96.6% with LOX IMVI melanoma and 109% in the assay on SK-MEL-28 melanoma.
Turning to `COc1cccc(NCc2nnc(Nc3ccc(Cl)cc3)c3ccccc23)c1`, the growth is 8.3% (active) in the assay on DU-145 prostate; 2.2% (active) in the assay on K-562 leukemia; -22% (active) with MALME-3M melanoma; -27.1% (active) in the assay on MDA-MB-231 breast; -11.6% (active) in the assay on RXF 393 renal; 2.52% (active) with SF-268 CNS. In addition, the growth in the assay on SF-295 CNS is -22.6% (active); with SF-539 CNS, -10.2% (active); with UACC-257 melanoma it was -39.7% (active); with M14 melanoma, -15.7% (active); in the assay on HCT-15 colon, -18.1% (active); with HT29 colon, -21% (active). Also, the growth with SNB-75 CNS is -6.06% (active); in the assay with SNB-19 CNS, 17.8%; with U251 CNS it was -56.2% (active); with PC-3 prostate it was -13.6% (active); in the assay on SK-MEL-5 melanoma it was -98.5% (active); with UACC-62 melanoma, -29.2% (active). The growth in the assay on LOX IMVI melanoma was -58.7% (active); with SK-MEL-28 melanoma it was -16.1% (active).
As to `COc1ccc(-c2ccc(-c3ccc(C(=N)N)nc3)s2)cc1Cl`, the growth in the assay with DU-145 prostate is -92.5% (active); in the assay on K-562 leukemia, -29.8% (active); in the assay with MALME-3M melanoma it was 74.1%; with MDA-MB-231 breast, -75.1% (active); in the assay on RXF 393 renal, 56.8%; in the assay with SF-268 CNS, -62.8% (active). Further, the growth in the assay on SF-295 CNS was -78.4% (active); in the assay on SF-539 CNS it was -90.6% (active); in the assay with UACC-257 melanoma, 93.5%; in the assay with M14 melanoma it was -40.6% (active); with HCT-15 colon, -77.4% (active); in the assay on HT29 colon it was 2.52% (active). Besides, the growth with SNB-75 CNS is 80.5%; in the assay on SNB-19 CNS it was -35.8% (active); in the assay with U251 CNS, -71.7% (active); with PC-3 prostate, -28.3% (active); in the assay on SK-MEL-5 melanoma, 76%; with UACC-62 melanoma it was 96.3%. The values for the growth in the assay with LOX IMVI melanoma and in the assay with SK-MEL-28 melanoma were -76.4% (active) and 97.2%, respectively.
`O=C(/C=C/C12c3ccccc3C(c3ccccc31)C1C(=O)NC(=O)C12)c1ccc(Br)cc1` (stereo not given): the growth with DU-145 prostate is 46.6%; in the assay on K-562 leukemia, 21.6%; in the assay on MALME-3M melanoma it was 80.5%; in the assay on MDA-MB-231 breast, 52.6%; in the assay on RXF 393 renal it was 25.4%; with SF-268 CNS it was 60.6%. Moreover, the growth in the assay with SF-295 CNS is 71%; in the assay on SF-539 CNS it was 77.9%; in the assay on UACC-257 melanoma, 61.7%; with M14 melanoma, 62.6%; with HCT-15 colon, 36.1%; in the assay with HT29 colon, 20.1%. The growth is 55.7% in the assay with SNB-75 CNS; 51.3% in the assay on SNB-19 CNS; 29.2% with U251 CNS; 29.8% in the assay with PC-3 prostate; 67.8% with SK-MEL-5 melanoma; 46.7% with UACC-62 melanoma. Also, the growth was 21% in the assay on LOX IMVI melanoma and 50.6% in the assay on SK-MEL-28 melanoma.
On to `CC(=O)OC(c1ccccc1)C1CCOC1=O` (stereo not given), for which the growth was 115% with DU-145 prostate; 108% in the assay on K-562 leukemia; 107% in the assay with MALME-3M melanoma; 103% with MDA-MB-231 breast; 101% with RXF 393 renal; 110% in the assay with SF-268 CNS. For the same compound, the growth was 94.6% in the assay with SF-295 CNS; 101% in the assay with SF-539 CNS; 102% in the assay on UACC-257 melanoma; 99.9% in the assay on M14 melanoma; 97.1% in the assay on HCT-15 colon; 99.5% with HT29 colon. Also, the growth with SNB-75 CNS is 79.2%; with SNB-19 CNS, 109%; in the assay on U251 CNS, 99.1%; in the assay on PC-3 prostate, 100%; in the assay on SK-MEL-5 melanoma, 102%; in the assay on UACC-62 melanoma, 87.2%. For the same compound, the growth is 96.7% in the assay on LOX IMVI melanoma and 113% in the assay on SK-MEL-28 melanoma.
As for `CCCn1cnc2c(c1=N)C(c1ccc(F)cc1)c1sc3c(F)cccc3c1O2` (stereo not given), the growth in the assay with DU-145 prostate was 76.6%; with K-562 leukemia, 16.9%; with MALME-3M melanoma, 54.1%; with MDA-MB-231 breast, 63.3%; in the assay with RXF 393 renal it was 52.2%; with SF-268 CNS, 49.6%. For the same compound, the growth in the assay on SF-295 CNS is 27.7%; in the assay on SF-539 CNS, 32.6%; in the assay with UACC-257 melanoma it was 73.4%; in the assay on M14 melanoma, 39.3%; in the assay with HCT-15 colon, 28%; with HT29 colon, 63.6%. For the same compound, the growth in the assay with SNB-75 CNS is 26%; with SNB-19 CNS, 35.4%; with U251 CNS, 30.8%; with PC-3 prostate, 50.1%; with SK-MEL-5 melanoma it was 42.2%; in the assay on UACC-62 melanoma, 12.1%. For the same compound, the growth in the assay with LOX IMVI melanoma was 43.4%; in the assay on SK-MEL-28 melanoma it was 56%.
